Records with an inconclusive call do not appear. Activity calls are given as the source filed them. How the source made its calls: active means hit-call score of the fitted dose curve at least 0.9, where 1 is the maximum; inactive means score below 0.9.

The target in the assay is human Cholecystokinin Receptor CCK2 (CCKB) Agonism, CCKBR (gene 887) (UniProt P32239). The experiment in a line: ERF_FR_GPCR_hCCKBR: Eurofins (ERF) G Protein-Coupled Receptor (GPCR) Radioligand Binding LeadHunter Assay for human Cholecystokinin Receptor CCK2 (CCKB) Agonism. The procedure: ERF_FR_GPCR_hCCKBR is a biochemical, single-readout assay that uses extracted gene-proteins in a cell-free assay. Measurements were taken 1 hour after chemical dosing in a 96-well plate. See CCK2 (CCKB) Human Cholecystokinin GPCR Binding (Agonist Radioligand) Assay, Cerep.ERF_FR_GPCR_hCCKBR is an assay component calculated from the ERF_FR_GPCR_hCCKBR assay. It is designed to measure radioligand binding using a type of binding reporter as detected by scintillation counting with radiometry technology.Data from the assay component ERF_FR_GPCR_hCCKBR was analyzed at the assay endpoint, ERF_FR_GPCR_hCCKBR, in the positive analysis fitting direction relative to DMSO as the negative control and baseline of activity. Using a type of binding reporter, […] activity can be used to understand changes in binding as they relate to gene CCKBR. To generalize the intended target to other relatable targets, this assay endpoint is annotated to the gpcr intended target family, where the subfamily is cholecystokinin.
Sequence of human Cholecystokinin Receptor CCK2 (CCKB) Agonism, CCKBR (gene 887) (P32239 whole entry, looked up): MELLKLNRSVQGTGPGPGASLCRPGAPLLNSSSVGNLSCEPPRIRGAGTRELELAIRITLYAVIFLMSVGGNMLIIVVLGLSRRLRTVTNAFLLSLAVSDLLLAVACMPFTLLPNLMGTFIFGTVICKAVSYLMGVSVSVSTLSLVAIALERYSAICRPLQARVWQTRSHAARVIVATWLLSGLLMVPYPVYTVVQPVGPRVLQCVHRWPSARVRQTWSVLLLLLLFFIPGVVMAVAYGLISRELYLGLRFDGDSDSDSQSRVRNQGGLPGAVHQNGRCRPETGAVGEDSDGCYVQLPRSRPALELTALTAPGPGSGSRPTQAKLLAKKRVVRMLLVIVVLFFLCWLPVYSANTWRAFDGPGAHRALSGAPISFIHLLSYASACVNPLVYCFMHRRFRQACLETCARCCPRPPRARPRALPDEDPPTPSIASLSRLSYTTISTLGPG
Human cells are incubated for 60 minutes at room temprature with [125I]CCK-8s ligand (0.08 nM) and CCK-8s as control inhibitor.Test Sample Requirements: Minimum for 1) Screen: 60 ul of 10 mM stock -OR- 1 mg (pre-weighed) for 10 uM final testing. 2) Dose Response: 90 ul of 10 mM stock -OR- 1 mg (pre-weighed) for a top concentration at 10 uM.
As a reminder, the AC50 is the midpoint of the concentration-response curve, whichever way the signal moves. As for `O=C(/C=C/c1ccc(O)cc1)CC(=O)/C=C/c1ccc(O)cc1`, the AC50 is 3.43 µM (active).

The values above are taken from PubChem BioAssay AID2284151 (EPA ToxCast).
